Reference: PubChem BioAssay (Tox21)
Records with an inconclusive call do not appear. The source made the active and inactive calls. Unless noted, calls follow the shape of the dose curve; as a rule, active = well fitted curve in the direction sought with a large enough effect in the repeat runs; inconclusive = weak or mixed curves; inactive = no such curve, though single readings can be large; an effect the other way counts as inactive or inconclusive.

Experiments:
[1] = Human pregnane X receptor (PXR) small molecule agonists, qHTS cell viability counter screen (AID 1346977); also: nearly all actives have a fitted effect of over 50% in size; also: potency is read from the fitted curve at half-maximal effect
In short: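 PXR-Luc HepG2, 2,000 cells/well, 5% charcoal-stripped FBS; 5hr settle; cpd 24hr, 37C/5% CO2; CellTiter-Fluor at 23hr, read 1hr later (fluorescence).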

[2] = Caspase-3/7 induction in HepG2 cells by small molecules, qHTS assay (AID 1346978); also: nearly all actives have a fitted effect of over 15% in size
In short: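 Caspase-3/7 induction was measured by Caspase-Glo 3/7 luminescence (30 min, room temperature) after a 17 hr compound exposure of wild-type HepG2 cells seeded at 2,000 per well and pre-incubated 5 hr.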

[3] = Caspase-3/7 induction in CHO-K1 cells by small molecules, qHTS cell viability counter screen (AID 1346979); also: nearly all actives have a fitted effect of over 35% in size; also: potency is read from the fitted curve at half-maximal effect
In short: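 Cells (CHO-K1, wild type) are plated at 1,500 per well and incubated 5hr. Test compounds in DMSO are then pinned in, followed by 16hr at 37C and 5% CO2. Viability is read by CellTiter-Fluor fluorescence after 1hr.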

[4] = Caspase-3/7 induction in HepG2 cells by small molecules, qHTS cell viability counter screen (AID 1346981); also: series mostly up to about 92 µM; nearly all actives have a fitted effect of over 30% in size
In short: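 Multiplexed with the caspase-3/7 assay: HepG2 cells, 16 hr compound treatment, CellTiter-Fluor viability detection by fluorescence.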

[5] = target: Acetylcholinesterase (Homo sapiens) (UniProt P22303); assay: Acetylcholinesterase (AChE) small molecule antagonists: colormetric cell-based qHTS assay (AID 1347395; calls by dose curve; also: nearly all actives have a fitted effect of over 30% in size; also: potency is read from the fitted curve at half-maximal effect)
In short: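 Colorimetric read-out: DTNB detects thiocholine released when cellular AChE in SH-SY5Y cells hydrolyses acetylthiocholine. Cells attached overnight, received compound for 30 min at 37 C, then substrate mix for 90 min at 37 C.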

[6] = Caspase-3/7 induction in CHO-K1 cells by small molecules, qHTS assay (AID 1346980); also: nearly all actives have a fitted effect of over 15% in size
In short: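 Luminescent Caspase-Glo 3/7 read (30min, room temperature) quantified apoptosis induction. Cells were wild-type CHO-K1, treated with compound for 17hr at 37 C and 5% CO2.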

[7] = target: Nuclear receptor subfamily 1 group I member 2 (Homo sapiens) (UniProt O75469); assay: Human pregnane X receptor (PXR) small molecule agonists, qHTS assay (AID 1346982); also: nearly all actives have a fitted effect of over 35% in size; also: potency is read from the fitted curve at half-maximal effect
In short: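 We seeded PXR-Luc HepG2 cells in assay medium containing 5% charcoal-stripped FBS, added compounds 5 hr later, incubated 24 hr, and read luminescence with ONE-Glo reagent.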

[8] = target: Nuclear receptor subfamily 1 group I member 2 (Rattus norvegicus) (UniProt Q9R1A7); assay: Rat pregnane X receptor (rPXR) activation by small molecules, qHTS assay (AID 1346983); conditions: rPXR luciferase reporter cells, One-Glo luminescence, 24 h; max activation: active compounds read high; also: nearly all actives have a fitted effect of over 20% in size; also: potency is read from the fitted curve at half-maximal effect
In short: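 Luminescent readout (One-Glo luciferase, 30 min room temperature) followed 24 hr compound treatment at 37 C of rPXR cells plated 2,000 per well and preincubated 5hr; qHTS format with compounds delivered in DMSO.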

[9] = target: Nuclear receptor subfamily 1 group I member 2 (Homo sapiens) (UniProt O75469); assay: CYP3A4 induction through human pregnane X receptor (PXR) by small molecules, qHTS assay (AID 1346984); also: nearly all actives have a fitted effect of over 40% in size
In short: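 qHTS, concentration-response format: HepG2 DPX-2 line, PXR/CYP3A4-luc. Exposure 24 h, 37C. Substrate Luciferin-IPA 3uM final, 3 h. Detection One-Glo, 30 min RT.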

[10] = target: Nuclear receptor subfamily 1 group I member 2 (Homo sapiens) (UniProt O75469); assay: Human pregnane X receptor (PXR) activation by small molecules, qHTS assay (AID 1346985); also: nearly all actives have a fitted effect of over 40% in size
In short: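 DPX-2 cells (HepG2 co-transfected with a PXR response element and a CYP3A4-promoter luciferase construct) were seeded at 2,000 per well, rested 5 hr at 37C, then exposed to DMSO-dissolved compounds for 24 hr. Activation was read as luciferase luminescence.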
% is scaled to controls: 0 for no effect and ±100 for the full control effect.

Chain of Nuclear receptor subfamily 1 group I member 2 (Homo sapiens) (O75469 whole entry, looked up): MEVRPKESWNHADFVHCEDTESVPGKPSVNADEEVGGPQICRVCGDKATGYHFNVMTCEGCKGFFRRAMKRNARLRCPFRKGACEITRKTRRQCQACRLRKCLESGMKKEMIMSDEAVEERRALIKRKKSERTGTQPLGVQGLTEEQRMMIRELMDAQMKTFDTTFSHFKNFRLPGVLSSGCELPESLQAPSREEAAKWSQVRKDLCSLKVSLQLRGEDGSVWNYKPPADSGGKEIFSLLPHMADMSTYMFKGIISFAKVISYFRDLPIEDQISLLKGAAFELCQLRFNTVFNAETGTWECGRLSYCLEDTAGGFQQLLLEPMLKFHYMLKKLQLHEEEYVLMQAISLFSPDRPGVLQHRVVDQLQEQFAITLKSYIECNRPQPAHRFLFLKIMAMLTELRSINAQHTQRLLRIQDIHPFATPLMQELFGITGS
Chain of Acetylcholinesterase (Homo sapiens) (P22303 whole entry, looked up): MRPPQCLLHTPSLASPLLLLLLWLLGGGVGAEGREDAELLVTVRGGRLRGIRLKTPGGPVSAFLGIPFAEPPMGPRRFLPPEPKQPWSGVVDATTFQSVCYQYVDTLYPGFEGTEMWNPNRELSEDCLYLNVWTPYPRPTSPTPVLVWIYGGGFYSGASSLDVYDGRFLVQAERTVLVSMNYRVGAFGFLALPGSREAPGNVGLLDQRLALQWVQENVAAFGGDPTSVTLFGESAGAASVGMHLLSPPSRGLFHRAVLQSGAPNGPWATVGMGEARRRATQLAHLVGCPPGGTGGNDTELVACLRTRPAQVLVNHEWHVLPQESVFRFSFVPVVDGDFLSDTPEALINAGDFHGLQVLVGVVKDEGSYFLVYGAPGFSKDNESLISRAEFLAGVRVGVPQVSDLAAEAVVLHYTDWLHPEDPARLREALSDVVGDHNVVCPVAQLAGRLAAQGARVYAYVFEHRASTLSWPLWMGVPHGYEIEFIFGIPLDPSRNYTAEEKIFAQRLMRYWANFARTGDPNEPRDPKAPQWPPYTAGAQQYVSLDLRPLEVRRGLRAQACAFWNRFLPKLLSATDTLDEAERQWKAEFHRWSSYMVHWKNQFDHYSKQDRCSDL
Chain of Nuclear receptor subfamily 1 group I member 2 (Rattus norvegicus) (Q9R1A7 whole entry, looked up): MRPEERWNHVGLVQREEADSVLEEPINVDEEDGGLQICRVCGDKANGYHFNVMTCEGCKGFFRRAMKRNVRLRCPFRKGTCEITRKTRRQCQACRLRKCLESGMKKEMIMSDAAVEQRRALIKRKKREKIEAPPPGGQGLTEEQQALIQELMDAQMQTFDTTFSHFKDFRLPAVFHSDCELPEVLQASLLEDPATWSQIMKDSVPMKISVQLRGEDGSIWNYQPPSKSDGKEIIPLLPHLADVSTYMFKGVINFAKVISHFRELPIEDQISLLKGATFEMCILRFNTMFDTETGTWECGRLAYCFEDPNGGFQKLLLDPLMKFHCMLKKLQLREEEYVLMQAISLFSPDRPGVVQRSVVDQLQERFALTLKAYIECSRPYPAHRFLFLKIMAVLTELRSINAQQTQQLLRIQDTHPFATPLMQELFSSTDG

CC(C)NCC(O)c1ccc(N)c(C#N)c1 (stereo not drawn)
inactive: Potency [1] | Potency [2] | Potency [3] | Potency [4] | Potency [5]

CNC(=O)Oc1ccc(N(C)C)c(C)c1
inactive: Potency [1] | Potency [2] | Potency [3] | Potency [6] | Potency [4]
active: Potency [5] 5.64 µM

CC(C)CP(=S)(S)CC(C)C
active: Potency [3] 48.6 µM
inactive: Potency [1] | Potency [2] | Potency [7] | Potency [5]

c1cc2c(c(N3CCNCC3)c1)OCCO2
inactive: Potency [1] | Potency [2] | Potency [3] | Potency [4] | Potency [7] | max activation [8] 6.77% | Potency [9] | Potency [10] | Potency [5]

NC(=O)O
inactive: Potency [1] | Potency [2] | Potency [3] | Potency [6] | Potency [7] | Potency [5]

c1ccc(N2CCNCC2)cc1
inactive: Potency [1] | Potency [2] | Potency [3] | Potency [4] | Potency [7] | Potency [5]

Nc1cc(Cl)ccc1O
inactive: Potency [1] | Potency [2] | Potency [5]
active: Potency [3] 29.6 µM

COP(N)(=S)Oc1ccccc1C(=O)OC(C)C (stereo not drawn)
inactive: Potency [1] | Potency [2] | Potency [6] | Potency [4]

CCCCP(CCCC)CCCC
inactive: Potency [1] | Potency [2] | Potency [3] | Potency [4] | Potency [7] | Potency [5]

CSc1nc(N=[N+]=[N-])nc(NC(C)C)n1
active: Potency [7] 61.1 µM
inactive: Potency [1] | Potency [2] | Potency [3] | Potency [4] | Potency [5]

c1cc[c]([Hg][c]2ccccc2)cc1
active: Potency [1] 68.6 µM | Potency [3] 68.6 µM | Potency [7] 10.9 µM
inactive: Potency [2] | Potency [4] | Potency [5]

C1CCC(C2CCCCC2)CC1
inactive: Potency [1] | Potency [2] | Potency [3] | Potency [4] | Potency [7] | Potency [5]

Cc1cc(C)c(C(=O)P(=O)(C(=O)c2c(C)cc(C)cc2C)c2ccccc2)c(C)c1
inactive: Potency [1] | Potency [2] | Potency [3] | Potency [4] | Potency [5]
active: Potency [7] 24.3 µM

Cc1cc(C)nc(Nc2ccccc2)n1
inactive: Potency [1] | Potency [2] | Potency [3] | Potency [4] | Potency [5]

Nc1ccccc1Cl
inactive: Potency [1] | Potency [2] | Potency [3] | Potency [4] | Potency [7] | Potency [5]

O=NN1CCCCC1
inactive: Potency [1] | Potency [2] | Potency [3] | Potency [4] | Potency [7] | Potency [5]

ClC(Br)Br
inactive: Potency [1] | Potency [2] | Potency [3] | Potency [6] | Potency [4] | Potency [5]

O=P(O)(Oc1ccccc1)Oc1ccccc1
inactive: Potency [1] | Potency [2] | Potency [3] | Potency [6] | Potency [7] | Potency [5]

COP(=S)(OC)Oc1ccc(S(N)(=O)=O)cc1
inactive: Potency [1] | Potency [2] | Potency [6] | Potency [4] | Potency [7] | Potency [5]

Cc1cccc(C#N)c1
inactive: Potency [1] | Potency [2] | Potency [3] | Potency [4] | Potency [5]

C[N+](=O)[O-]
inactive: Potency [1] | Potency [2] | Potency [6] | Potency [4] | Potency [7] | Potency [5]

COc1ncc(F)c2nc(S(=O)(=O)Nc3c(F)cccc3F)nn12
inactive: Potency [1] | Potency [2] | Potency [6] | Potency [4] | Potency [7] | Potency [5]

O=C(Oc1ccc(Br)cc1)N1CCN2CCC1CC2
inactive: Potency [1] | Potency [2] | Potency [6] | Potency [4] | Potency [7] | Potency [5]

C(CCOCC1CO1)COCC1CO1 (stereo not drawn)
inactive: Potency [1] | Potency [2] | Potency [6] | Potency [4] | Potency [7] | Potency [5]

O=C(CCN1CC1)OCC(CO)(COC(=O)CCN1CC1)COC(=O)CCN1CC1
inactive: Potency [1] | Potency [3] | Potency [6] | Potency [4] | Potency [7] | Potency [5]

C=C(C)CN(CC)c1c([N+](=O)[O-])cc(C(F)(F)F)cc1[N+](=O)[O-]
inactive: Potency [1] | Potency [2] | Potency [4] | Potency [5]
active: Potency [7] 27.3 µM

COc1cc(OC)nc(NC(=O)NS(=O)(=O)c2ncccc2C(=O)N(C)C)n1
inactive: Potency [1] | Potency [3] | Potency [6] | Potency [4] | Potency [7] | Potency [5]

ClC(Cl)C(Cl)Cl
inactive: Potency [1] | Potency [2] | Potency [4] | Potency [5]
active: Potency [7] 55 µM

CC(C)COP(=O)(OCC(C)C)OCC(C)C
inactive: Potency [1] | Potency [3] | Potency [6] | Potency [4] | Potency [5]

Cc1coc2c1CCC(C)C2 (stereo not drawn)
active: Potency [7] 17.8 µM
inactive: Potency [1] | Potency [3] | Potency [6] | Potency [4] | Potency [5]

CC(=O)[C@H]1CC[C@H]2[C@@H]3CC[C@H]4C[C@H](O)CC[C@]4(C)[C@H]3C(=O)C[C@]12C
active: Potency [8] 11.2 µM
inactive: Potency [1] | Potency [2] | Potency [6] | Potency [4] | Potency [10] | Potency [5]

CCOP(=S)(OCC)SCSc1ccc(Cl)cc1
inactive: Potency [1] | Potency [3] | Potency [6] | Potency [4]
